ARNT TACC3 PPI: disrupts binding between human ARNT and TACC3; actives 0.66% (n = 390,000); AID 623870; Q9Y6A5; AlphaScreen His-ARNT PAS-B/GST-TACC3 binding, luminescence; TACC3 fragment carries E629A point mutation; inhibition, % at 9.99 µM;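 active = mean inhibition of replicates at least 50% and at least half of replicates each reaching 50%; inconclusive = half or more replicates reach 50% but mean below 50%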;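 note: 0% = complete ARNT plus TACC3 wells and 100% = ARNT alone without TACC3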
AI-2 QS modul: Vibrio harveyi AI-2 quorum sensing modulation; AID 2094; activity change, % at 7.5 µM; Vibrio harveyi JMH597 AI-2 luminescence/OD600 ratio, 9 h; hits give low values; strain lacks LuxN and CqsS sensors; 0 = neutral-control median; actives 0.4% (n = 300,000); in the data active = activity change below about -75%, passing the limit was not always enough; inconclusive = no clear call, values can overlap the other calls;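 note: luminescence divided by OD600 gain over 9 h not by final OD600 alone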
Mot1-301 SUMO: blocks SUMOylation pathway, rescuing yeast Mot1-301 growth. actives 1% (n = 320,000). S. cerevisiae Mot1-301 growth rescue, ATP luminescence, 38.5C; percent above DMSO median, 100 means doubled. growth rescue, % at 18.8 µM. AID 2716;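 active = every valid replicate shows activation above 250% relative to neutral control wells; inactive = the rest, any valid replicate at or below 250%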;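 note: OY570 slx delta 5 strain wells were the positive control but not used for scaling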
aDG glyco act: alpha-DG glycosylation activation | Pro5-aDG cells, alpha-DG glycosylation AlphaScreen (IIH6); 0% Pro5, 100% B10-LARGE cell signal | activation, % at 10 µM | actives 0.22% (n = 360,000) | AID 624168;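 active = activation of at least 8% versus controls, or a plate z-score of at least 8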;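 note: Pro5 are CHO cells carrying HIG-tagged alpha-DG that lacks glycosylation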
A1 inh: inhibitors of the anti-apoptotic protein A1, read as caspase activation. MEF A1-2A-BIM cells, Caspase-Glo 3/7 luminescence, 3 h; percent of clofoctol response, vehicle zero. caspase activation, % (concentration not given with the values). actives 0.066% (n = 330,000). AID 2462;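 active = over half of replicate activation scores above 10%, or exactly half above 10 with the replicate mean above 10; inconclusive = replicate mean below 10 yet half the replicates above 10; inactive = over half of replicates below 10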
Yeast Mot1 SUMO: yeast SUMO pathway inhibition in dose response; shares compounds with Mot1-301 SUMO; S. cerevisiae Mot1-301 galactose growth, ATP luminescence, 24 h; -100 = growth of slx-deleted rescue strain; growth activity, percent, % at 42 µM; 2,300 tested, under 10 active; AID 493004;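 active = Signal drops as the depositor expects, and the fitted half-maximal dose is no more than ten times the top valid tested dose; inconclusive = Poor fit, or a flat curve whose signal drops by 30% to 70%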;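 note: more negative values mean stronger growth rescue toward the control strain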
The depositor's hits bear a star; ? = inconclusive; · = not tested or not shown; + = active, no number. Compounds with a hit are over-represented: about 1.8% of the library has one in this group of screens.

SMILES | ARNT TACC3 PPI | AI-2 QS modul | Mot1-301 SUMO | aDG glyco act | A1 inh | Yeast Mot1 SUMO
COc1ccc(CN(C)C[C@H]2Oc3ccc(NS(=O)(=O)c4ccc(C)cc4)cc3CC(=O)N([C@H](C)CO)C[C@H]2C)cc1 | 5.4 | · | · | · | · | ·
O=C(CSC1=NNC(c2ccccn2)S1)Nc1cccc(Cl)c1 (stereo not given) | 11.6 | 31.1 | 157.2 | 0.1 | 0.4 | ·
CN(C(=O)c1cncc(Br)c1)C1C2CC3CC(C2)CC1C3 (stereo not given) | -2.8 | 29.9 | 779.5* | 0.0 | 0.3 | -0.2
O=C1c2ccccc2C(=O)N1CCSc1ccccc1 | -6.7 | -16.3 | + | 0.4 | · | 0.3
Cc1ccc(C(=O)NCCCN2CCOCC2)cc1 | 1.3 | 9.9 | 410.4* | -0.1 | 0.9 | -0.3
CN(CC(=O)Nc1cccc(F)c1)CC(=O)Nc1cccc(S(=O)(=O)N2CCCCCC2)c1 | -0.4 | -0.8 | 5.2 | 0.2 | -0.9 | ·
COc1ccc(NC(=O)CCC(=O)Nc2nnc(C(F)(F)F)s2)c(OC)c1 | -1.0 | 13.0 | 819.6* | 0.0 | -0.3 | -0.1
O=c1c2ccccc2nc(SCc2ccc([N+](=O)[O-])cc2)n1-c1ccc(Cl)cc1 | · | 11.8 | 172.3 | 0.4 | 0.5 | ·
COc1cc(/C=N/NC(=S)NCc2ccco2)cc(OC)c1OC | 6.6 | -0.8 | 498.2* | -0.1 | -0.2 | -0.9
COc1ccc2c(CN3CCN(C(C)=O)CC3)cc(=O)oc2c1 | · | · | · | 0.0 | · | ·
COc1ccccc1N1CCN(C(=O)c2ccc(N3CCCCS3(=O)=O)cc2)CC1 | -1.9 | 8.9 | 607.3* | 2.2 | 0.3 | 0.6
O=C(Nc1ccccc1N1CCOCC1)c1cc(Br)c(Br)s1 | -2.7 | 22.5 | 759.6* | 0.0 | -0.3 | -1.0
Cc1noc(C)c1NC(=O)Nc1ccc2c(c1)C(=O)N([C@@H](C)CO)C[C@@H](C)[C@@H](CN(C)C(=O)NC1CCCCC1)OCCCC[C@H](C)O2 | -5.0 | · | · | · | · | ·
COc1cc(/C=N/n2cnnc2)ccc1OCc1ccccc1 | 4.7 | 8.9 | 540.0* | -0.1 | -0.6 | 0.6
COc1ccc(Nc2oc(-c3cccs3)nc2C#N)cc1 | · | 2.2 | 918.0* | -0.1 | -1.5 | -0.8
CCOc1cccc2sc(=NC(=O)c3ccco3)n(CC(=O)OC)c12 | -1.1 | 6.0 | -3.0 | -0.1 | 0.0 | ·
COc1ccc(C(=O)NC(=S)Nc2ccc(CN3CCCCC3)cc2)cc1Cl | 10.9 | 11.3 | 636.5* | 5.4 | -0.1 | -0.6
Cc1c(C)c2c(c(C)c1O)CCC(C)(C(=O)O)O2 (stereo not given) | -4.9 | · | 548.1* | -0.2 | 0.3 | -0.5
O=C(Nc1ccc2ccccc2c1)N1CCCN(CCOc2ccccc2)CC1 | -11.2 | 6.0 | 424.5* | 0.3 | 0.0 | 0.2
COc1ccc(C(=O)N/C(=C\c2cn(C)c3ccccc23)C(=O)OCCN(C)C)cc1 | 7.2 | 13.3 | 506.8* | -0.1 | 0.4 | 0.0
COc1ccc(S(=O)(=O)Nc2cccc3c2O[C@@H](CN(C)C(=O)Nc2ccc(F)cc2)[C@@H](C)CN([C@H](C)CO)C3=O)cc1 | 1.0 | · | · | · | · | ·
CCOC(=O)c1c(C)[nH]c(C(=O)COC(=O)CNC(=O)c2ccccc2Cl)c1C | -4.2 | 22.6 | -4.6 | -0.2 | -0.4 | ·
COCCn1c(SCC(=O)NCc2cccs2)nnc1-c1ccc(OC)cc1 | -2.0 | 22.2 | 915.8* | 0.0 | 0.2 | -0.7
CCS(=O)(=O)c1nc(S(=O)(=O)c2ccc(Cl)cc2)c(N2CCc3ccccc3C2)s1 | -1.7 | 24.3 | 444.2* | -0.3 | 0.0 | 0.4
CCCCn1c(=O)[nH]c(=O)c2c1nc(COc1ccc(C#N)cc1)n2CCC | -7.0 | 6.8 | 404.5* | 0.1 | 0.0 | 0.6
SMILES | ARNT TACC3 PPI | AI-2 QS modul | Mot1-301 SUMO | aDG glyco act | A1 inh | Yeast Mot1 SUMO
O=C(CCNS(=O)(=O)c1cccc2nsnc12)NCCC1=CCCCC1 | 1.4 | 21.3 | 711.5* | 0.0 | 1.9 | 0.3
CC1(C)C=C(c2ccc(O)cc2)CC(C)(C)N1 | -3.8 | 19.9 | 659.6* | 0.0 | 1.2 | 1.3
O=C(CSc1nncc2ccccc12)Nc1cccc(C(=O)O)c1 | -6.8 | 13.1 | -0.4 | 0.1 | -0.9 | ·
COc1ccccc1CNC(=O)[C@H](C)N1C(=O)N2CCc3c([nH]c4ccccc34)[C@@]2(C)C1=O | -5.3 | 28.4 | 1.8 | 0.1 | 0.8 | ·
Cc1cc(C)cc(OCC(=O)O/N=C(\N)c2ccccn2)c1 | 0.9 | ? | 1.2 | 0.1 | -0.6 | ·
Oc1c(Br)cc(Br)cc1/C=N/Nc1ccc(Cl)nn1 | 3.5 | 13.7 | 24.7 | 0.0 | 0.1 | ·
CN1CCN(c2nc3c(c(=O)n(C)c(=O)n3C)n2CCSc2nc3ccccc3s2)CC1 | · | · | -5.2 | -0.1 | 1.1 | ·
COC/C=C/C1=CC2=CC(=O)C(C)(OC(=O)c3cnc4ccccc4n3)C(=O)C2=CN1CCOC (stereo not given) | 16.4 | 33.1 | 519.1* | 0.1 | 1.1 | 0.4
CCC(C)NCCOCCSc1ccc(Cl)cc1 (stereo not given) | -2.9 | 16.7 | 5.8 | 0.2 | -0.2 | ·
O=C(CSc1nc2ccccc2[nH]1)NCc1ccco1 | -2.5 | 22.9 | 1.5 | -0.3 | -0.7 | ·
COCCNC(=O)C(=O)N/N=C(\C)CC(=O)Nc1cccc(C(F)(F)F)c1 | 1.6 | -6.5 | 444.9* | -0.1 | 0.3 | 0.2
N#CCCN(Cc1cccnc1)C(=O)Nc1ccccc1 | -4.8 | 13.7 | 3.4 | -0.2 | 0.3 | ·
Cc1occc1C(=O)NCCCCNC(=O)c1ccoc1C | 4.2 | 9.3 | 6.3 | -0.3 | -0.2 | ·
O=C(NNC(=O)c1ccc(Cl)s1)c1csc(N2CCOCC2)n1 | -2.4 | -11.3 | -12.4 | -0.1 | -0.4 | ·
COc1ccc(CCNC(=O)c2oc3ccc(S(=O)(=O)N4CCOCC4)cc3c2C)cc1OC | -2.2 | 19.2 | 243.2 | -0.2 | 0.2 | ·
Cc1cccc(N2C(=O)/C(=C/c3cccnc3)SC2=S)c1 | -3.3 | 8.2 | 938.5* | -0.1 | -0.1 | 0.2
Cc1cc(NC(=O)c2ccc3c(c2)C(=O)N(CC(C)C)C3=O)no1 | 8.4 | 24.9 | -14.5 | -0.2 | 0.5 | ·
COc1cc(/C=N/NC(=O)c2cccc([N+](=O)[O-])c2)ccc1O | 17.5 | 10.0 | + | -0.5 | -0.2 | -0.4
Cc1ccc2c(c1)NC(=O)[C@@]1(C)[C@@H](c3ccccc3)[C@H]3COc4ccccc4[C@@H]3N1C2=O | -1.9 | · | 234.7 | 0.1 | 1.7 | ·
O=C(NCc1ccc2c(c1)OCO2)C1CC(=O)N(C2CCCCCC2)C1 (stereo not given) | -4.0 | 16.6 | -7.5 | 0.0 | 1.4 | ·
C[C@H](CO)N1C[C@H](C)[C@H](CN(C)S(=O)(=O)c2ccc(F)cc2)OCCCC[C@H](C)Oc2ccc(NC(=O)CCCN(C)C)cc2C1=O | -3.2 | · | · | · | · | ·
N#CCCN(Cc1cccnc1)C(=O)Nc1cccc(Cl)c1 | -18.0 | 20.7 | + | -0.3 | -0.9 | 0.3

Screens as filed in PubChem BioAssay.
